# Screening results (PubChem BioAssay)
# Rows were chosen to be rich in hits. Some 7.3% of all compounds tested hit in one or more screens of this group.
# SMN2 splice enh – increases expression of the SMN2 splice variant; HEK293 SMN2-luciferase splicing reporter, luminescence, 30-36 h; Potency, µM (series often up to 46.1 µM), hits mostly activators; 2.8% of 210,000 active; also: nearly all actives have a fitted effect of over 55% in size
#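 qHTS luciferase splicing reporter: luminescence rises when SMN2 exon 7 is included in transfected HEK293 cells. Compound exposure lasted 30-36 h at 37C, with 4.5 mM final sodium butyrate as control, followed by a ONE-Glo read.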
# NPC1 promoter act – activates the NPC1 promoter. Potency, µM (titrated, usually from 9.22 µM), actives largely listed as activators. Huh7 NPC1 promoter luciferase reporter, 24 h. 2.4% of 320,000 active; also: nearly all actives have a fitted effect of over 60% in size
#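 Luminescence from an NPC1 promoter-driven luciferase reporter in stably transfected Huh7 cells was measured after 24 h compound treatment at 37 °C, followed by 10 min ambient incubation with luciferase detection reagent.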
# Rab9 prom act – activates the Rab9 promoter; 2.8% of 320,000 active; Potency, µM (doses to about 9.22 µM), hits mostly activators; Huh7 Rab9 promoter-luciferase reporter, luminescence, 24 h; also: nearly all actives have a fitted effect of over 60% in size
#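 Steps: seed 1500 Huh7 Rab9-luc cells per well, rest 2 h at 37 °C; add compound in DMSO; incubate 24 h; add luciferase reagent, 10 min ambient; read luminescence.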
# FLuc counter – inhibits or activates purified firefly luciferase, miR-21 counter-screen; 6.9% of 360,000 active; purified FLuc, Km substrates, luminescence inhibition; Potency, µM (highest dose often 57.5 µM), usual class: inhibitors; also: nearly all actives have a fitted effect of over 55% in size
# Target sequence (P08659 whole entry, looked up): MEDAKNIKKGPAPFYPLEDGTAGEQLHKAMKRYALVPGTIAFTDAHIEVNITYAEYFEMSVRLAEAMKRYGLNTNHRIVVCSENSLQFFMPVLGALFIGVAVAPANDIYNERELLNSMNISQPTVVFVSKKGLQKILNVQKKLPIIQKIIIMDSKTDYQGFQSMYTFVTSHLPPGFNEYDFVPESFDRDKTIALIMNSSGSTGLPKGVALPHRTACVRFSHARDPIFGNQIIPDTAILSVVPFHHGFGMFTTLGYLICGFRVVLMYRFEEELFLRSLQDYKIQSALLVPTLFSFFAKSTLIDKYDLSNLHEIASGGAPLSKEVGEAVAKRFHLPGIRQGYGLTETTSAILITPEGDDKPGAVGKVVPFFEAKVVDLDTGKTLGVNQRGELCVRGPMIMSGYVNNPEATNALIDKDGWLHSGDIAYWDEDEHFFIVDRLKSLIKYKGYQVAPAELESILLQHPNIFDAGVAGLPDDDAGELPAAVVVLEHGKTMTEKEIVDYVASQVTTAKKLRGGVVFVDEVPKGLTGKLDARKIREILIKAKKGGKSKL
#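 Purified P. pyralis luciferase (10nM final) with 10uM D-luciferin and 10uM ATP (Km levels) in 50mM Tris acetate pH 7.5, 10mM Mg acetate, 0.01% Tween-20, 0.05% BSA; qHTS 6-point titration, ~60 µM downward; luminescence read.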
# KinaseGlo FLuc – counter-screen: inhibitors of Kinase-Glo firefly luciferase; Potency, µM (highest dose often 38.3 µM), most hits filed as inhibitors; 0.28% of 200,000 active; Q27757; Kinase-Glo luciferase, ATP luminescence, 8 min; AID 1379; also: nearly all actives have a fitted effect of over 60% in size
#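 Kinase-Glo luciferase light output from ATP and luciferin was measured with 10 uM ATP, within the enzyme's linear range. Buffer: 50 mM imidazole pH 7.2, 50 mM KCl, 7 mM MgCl2, 0.01% Tween 20, 0.05% BSA; luminescence read after 8 min at ambient temperature.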
# ELG1 genotox – genotoxicity induction in ELG1-luciferase HEK293T cells. HEK293T ELG1-luciferase reporter, luminescence, 16 h. Potency, µM (series often up to 46 µM), usual class: activators. 1.3% of 330,000 active; also: nearly all actives have a fitted effect of over 60% in size
#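 DMSO vehicle served as control against compound-treated ELG1-luciferase HEK293T cells; exposure lasted 16 hr at 37 °C and 5% CO2, followed by ONE-Glo luminescence detection after 30 min.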
# Numbers stand for hits; n = inactive; u = inconclusive; x = no result given; [ ] = remark or other dose. Calls follow the shape of the dose curve; as a rule, active = well fitted curve in the direction sought with a large enough effect; inconclusive = small, poorly fitted or top-dose-only effect, or another doubt; inactive = no such curve, though single readings can be large; an effect the other way counts as inactive or inconclusive.
SMILES,SMN2 splice enh,NPC1 promoter act,Rab9 prom act,FLuc counter,KinaseGlo FLuc,ELG1 genotox
Cc1ccc(C)c(NC(=O)c2cnn3ccccc23)c1,n,n,n,u,n,u
Cc1cc(NS(=O)(=O)c2ccc(NC(=O)/C=C/c3ccccc3Cl)cc2)no1,x,n,n,8.5µM,x,n
COc1cc(/C=N/NC(=O)c2cc(C3CC3)[nH]n2)ccc1O,x,n,n,u,x,n
Cc1nc(Cl)cc(N/N=C/c2ccc(O)cc2)n1,x,n,n,21µM,x,u
CN(c1ccc(OCC(=O)OCC(=O)Nc2ccc(F)cc2)cc1)S(=O)(=O)c1ccc(Cl)cc1,n,n,n,n,n,n
CCNC(=O)c1ccc(NC(=O)CC2SC(N3CCCCC3)=NC2=O)cc1 (stereo not given),x,n,n,n,x,n
CCCc1nn(C)c(C(=O)Nc2ccc(Cl)cc2)c1Cl,n,n,n,n,n,n
CN(C)c1ccc(/C=C/C(=O)c2cccc(Br)c2)cc1,n,n,n,3µM,n,n
O=C(C1COc2ccccc2O1)N1CCN(c2nc3c(F)cc(F)cc3s2)CC1 (stereo not given),x,n,n,u,x,n
CCC(=O)N1N=C(c2ccc(C)o2)CC1c1ccc(N(C)C)cc1 (stereo not given),n,n,n,u,n,n
O=[N+]([O-])c1ccccc1Nc1nc(-c2cccnc2)cs1,x,u,n,11µM,x,u
S=C(NC1CCCCC1)N1CCn2cccc2C1c1cccnc1 (stereo not given),n,n,n,n,n,n
O=C(c1csc(Nc2ccccc2Cl)n1)N1CCCC1,12.6µM,u,u,u,n,n
O=C(NCCc1ccccn1)C1CCCN(S(=O)(=O)Cc2ccccc2)C1 (stereo not given),n,n,n,n,n,n
COC(=O)c1ccc(-n2nnnc2SCC(=O)N2CCCCC2)cc1,n,n,n,n,n,n
O=C(NNC(=S)NC(=O)c1sc2ccccc2c1Cl)c1ccc(Cl)cc1,n,n,n,u,n,n
O=C(O)C1CCCCC1C(=O)NCCCN1CCCC1=O (stereo not given),x,n,n,n,x,n
O=C(CSCc1cccc(CSCC(=O)Nc2ccc3ccccc3c2)n1)Nc1ccc2ccccc2c1,n,n,n,n,n,n
Nc1c(-c2cccs2)cnc2c(-c3ccc(F)cc3)cnn12,x,0.45µM,0.35µM,0.48µM,x,2.6µM
Cc1nc2ccc(NC(=O)c3sccc3C)cc2s1,11µM,1.8µM,2.2µM,7.6µM,n,u
Cc1ccc(-n2ncc3c(N(C)Cc4ccccc4)ncnc32)cc1,x,x,x,0.675µM,x,x
Fc1ccc(-c2noc(-c3ccc4c(c3)CCO4)n2)cc1,x,u,0.398µM,0.536µM,x,u
CCOC(=O)C1=C(COC(=O)/C=C/c2ccc(C)o2)NC(=O)NC1C (stereo not given),x,n,n,n,x,n
COc1ccc(N2C(=O)CC(Sc3ncccc3C(=O)O)C2=O)cc1 (stereo not given),n,n,n,n,n,n
CCCc1ccc(OCC(=O)Nc2cc(S(=O)(=O)CC)ccc2O)cc1,x,n,n,26.9µM,n,n
SMILES,SMN2 splice enh,NPC1 promoter act,Rab9 prom act,FLuc counter,KinaseGlo FLuc,ELG1 genotox
O=[N+]([O-])c1cccnc1NCCNc1ncc(C(F)(F)F)cc1Cl,13µM,3.5µM,2.2µM,11µM,n,u
O=C(Nc1cccc(C(F)(F)F)c1)Nc1ccc2snnc2c1,n,x,x,n,x,x
O=C(NCSc1ccccc1)c1ccccc1,x,2.51µM,1.41µM,10.7µM,x,u
CCOC(=O)Cc1csc(NC(=O)CN2CCN(CC)CC2)n1,x,n,n,n,x,n
Cc1ccccc1OCc1nc2c3c(ncn2n1)-c1ccccc1CC31CCCC1,n,n,n,n,n,n
Oc1ccccc1/C=N/c1c(-c2ccco2)nc2ccccn12,n,u,u,26.9µM,u,u
COCCCN1C(=O)c2ccc(C(=O)Nc3ccc(OC)cc3)cc2C1=O,n,n,n,8.5µM,n,n
CC(C)CCNC(=O)CCn1nc(-c2ccccc2)ccc1=O,n,n,n,n,n,n
Cc1c(CC(=O)N[C@@H](CCCNC(N)=O)C(=O)O)c(=O)oc2cc3oc4c(c3cc12)CCCC4,x,n,n,17µM,x,n
COC(=O)CCn1nnc(-c2ccc(C)cc2)n1,n,n,n,17µM,n,u
CC1CN(C(=O)CSc2nnc(NC(=O)NC(C)(C)C)s2)CC(C)O1 (stereo not given),x,n,n,24µM,x,n
